Broadly, the inhibition is the change of the read-out against control, counted positive when it falls.

The record followed here is PubChem BioAssay.

Assay [1] can be described thus: rapamycin-like changes in RPL19A-GFP expression – cell-based, S. cerevisiae, multiplex flow cytometry, primary screen (AID 1862).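 Further: lower values mimic rapamycin by blocking the RPL19A rise seen in DMSO cells.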 The note with it: S. cerevisiae RPL19A-GFP strain, flow cytometry fluorescence, 3 h; at 10 µM; stronger effect = lower value. (Flow cytometry measures light scatter and fluorescence of single cells or particles in a stream.)
A short description of assay [2]: TOR pathway RTG branch CIT2 reporter changes – S. cerevisiae, GFP fusion, multiplex flow cytometry, primary screen (AID 1870;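 active means percent response above a set limit, the screen-wide mean plus 3 SD, cut at about 130% in these data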;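 further: barcoded CIT2-GFP strain pooled with four other GFP strains with rapamycin as positive control; median GFP fluorescence per well over plate mean of DMSO wells so 100% = DMSO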). The note with it: S. cerevisiae CIT2-GFP expression, 3 h, at 10 µM, stronger effect = higher value.
Assay [3] in a line: TOR pathway LAP4-GFP level changes – S. cerevisiae, multiplex flow cytometry, primary screen (AID 1873;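 active means GFP signal, as percent of the solvent control, above the screen mean plus 3 SD, about 149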). Particulars: S. cerevisiae LAP4-GFP expression, 3 h, at 10 µM, stronger effect = higher value.
The nature of assay [4]: yeast AGP1-GFP level changes, GLN3 branch – cell-based, multiplex flow cytometry, S. cerevisiae, primary screen (AID 1887;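 active means GFP signal above the screen-wide mean plus 3 SD, that is over about 124.5% of the solvent control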;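 further: AGP1-GFP fusion strain of S. cerevisiae within a five-strain barcoded multiplex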). The note with it: 3 h, at 10 µM, stronger effect = higher value.
The nature of assay [5]: reduced mouse 2C T cell binding to pMHC/ICAM-1 vesicles – MLPCN validation set, flow cytometry, LFA-1/ICAM-1 modulator project, pilot screen (AID 2523;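 active means response below a set limit, under 55% cells CD8-positive and vesicle-bound, and CD8 cells' 90th-percentile brightness under 279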;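 on vesicle binding response: mean PE anti-B7-1 fluorescence of CD8+ cells relative to row control; 100% = QL9-loaded vesicles with DMSO vehicle in the same plate row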). Particulars: 2C mouse CD8+ T cells, at 7 µM, stronger effect = lower value; double positive events: measured here: CD8+/vesicle+ event percentage.
In assay [6] the target is Integrin beta-1 (Homo sapiens) + Integrin alpha-4 (Homo sapiens) (UniProt P13612+P05556). The experiment in a line: alpha4beta1 integrin LIBS antibody binding reduction – U937 cells, HUTS-21 mAb, flow cytometry, validation set, VLA-4 allosteric modulator project, pilot screen (AID 2674;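 active means inhibition above 50%, about 3 SD of the validation set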;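 further: antibody binding induced by the VLA-4 ligand LDV present at three times its Kd; 0% = LDV ligand with antibody and no compound and 100% = antibody without LDV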). Particulars: HUTS-21 LIBS mAb binding, at 6.7 µM, stronger effect = higher value, binding induced by LDV ligand.

A short description of assay [7]: calorie-restriction mimetic ROS inhibitors, yeast – validation compound set, pilot screen (AID 2706;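 active means superoxide response below 65% of plate, a cut near 3 SD across the whole screen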;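 further: yeast exposed to compound for one week at 30 degrees C before staining; 100% = mean of all compound wells on the same plate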). Particulars: S. cerevisiae aging, superoxide DHE fluorescence; at 10 µM, stronger effect = lower value.
Assay [8] deals with Beta-adrenergic receptor kinase 1 (Homo sapiens) (UniProt P25098). As to the kind of experiment: GRK2 binders displacing RNA aptamer, biochemical, validation, human GRK2, bead flow cytometry (AID 488806;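 active means aptamer binding inhibition above 30%, about 3 SD of noise from non-fluorescent compounds; inactive means inhibition at or below 30%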). Particulars: bead-bound GRK2, FAM-aptamer displacement, at 10 µM, stronger effect = higher value.
The target of assay [9] is Beta-2 adrenergic receptor (Homo sapiens) (UniProt P07550). The experiment in a line: agonist-induced loss of surface beta2AR – cell-based, FAP fluorogen, flow cytometry, validation set, pilot screen (AID 504459;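 active means percent response above 42, roughly 3 SD of non-fluorescent test compounds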;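 further: agonist-driven loss of surface beta2AR via internalization measured by FAP dye flow cytometry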). The note with it: Am2.2-beta2AR cells, at 10 µM, stronger effect = higher value.
Assay [10] addresses AP-2 complex subunit beta (Homo sapiens) (UniProt P63010). The experiment in a line: beta-arrestin/AP2 interaction blockers – biochemical, validation set, GST-AP2 beads, flow cytometry, pilot screen (AID 504541;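 active means inhibition above 54%, about 3 SD of non-fluorescent compounds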;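 further: AP2 carries R879A mutation and is captured from E. coli lysate; bead-bound FITC arrestin peptide fluorescence measuring arrestin peptide binding to AP2; 0% = DMSO wells and 100% = excess unlabeled arrestin peptide control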). The note with it: FITC arrestin peptide, at 10 µM, stronger effect = higher value, AP2 beta2 appendage fragment, R879A mutant.
The nature of assay [11]: cytosolic pH regulators acting via V-ATPase – S. cerevisiae, pHLuorin, HTS validation (AID 504600; in the data active means response above about 15%;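 further: plate controls were DMSO for no effect and reference compound for full effect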). The note with it: V-ATPase proton transport, at 10 µM, stronger effect = higher value.
Assay [12] concerns anti-desmoglein-3 scFv antibody binding to human DSG3. The experiment in a line: blockers of pathogenic pemphigus antibody–desmoglein-3 binding – biochemical, validation compound set, bead-based, flow cytometry, pilot screen (AID 588368;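 active means binding below the plate cutoff, the plate median minus 3 SD, with a reading above zero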;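 further: signal is the median channel fluorescence of bead-bound GFP antibody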). The note with it: Protein G beads, DSG3-Fc, scFv-GFP binding, at 10 µM, stronger effect = lower value.
A short description of assay [13]: Nile Red efflux blockade in pump-expressing yeast – validation compound set, multiplex, phenotypic, pilot screen (AID 588506;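 active means efflux inhibition above 0.42, the validation set average plus 4 SD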;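 further: Nile Red retained in cells so higher fluorescence means more efflux inhibition; 0 = negative control wells and 1 = enniatin B 25 µM full block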). The note with it: S. cerevisiae pump-expressing triplex, Nile Red efflux flow cytometry; at 10 µM; stronger effect = higher value; the pumps come from Candida albicans.
Assay [14] deals with ATP-binding cassette sub-family B member 6 (Homo sapiens) (UniProt Q9NP58). The experiment in a line: blockers of ABCB6-driven porphyrin uptake – K562-ABCB6 cells, flow cytometry, validation set, pilot screen (AID 588550;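 active means inhibition above the screen-wide mean plus 3 SD, about 51%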;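 further: 0% = DMSO wells and 100% = benzethonium chloride 70 µM positive control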). Particulars: K562-ABCB6 porphyrin accumulation, 1 h, at 10 µM, stronger effect = higher value.
Assay [15] can be described thus: AML differentiation inducers, ER-HoxA9 marrow cells – cell-based, GFP/MAC1 double positive, flow cytometry, validation set, primary screen (AID 588685;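 active means differentiation response of at least 50%, scaled between solvent and reference control, from cells with both markers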;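 further: compound exposure lasts four days before antibody staining and flow analysis; 0% = DMSO wells and 100% = 5 µM fulvestrant positive control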). Particulars: stronger effect = higher value, normalized: vehicle 0, fulvestrant 100.
A short description of assay [16]: TOR pathway GLN3 branch reporter MEP2-GFP changes – S. cerevisiae, multiplex flow cytometry, primary screen (AID 1867;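 active means GFP response, as percent of the DMSO control, above the screen-wide mean plus 3 SD, about 139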;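 further: median GFP channel fluorescence of barcode-gated MEP2-GFP cells measured by flow cytometry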). The note with it: S. cerevisiae MEP2-GFP strain, 3 h, at 10 µM, stronger effect = higher value, 100% means same as DMSO wells.

Results filed as inconclusive are left out. Calls of active or inactive are those of the source. Unless noted, no stated cut-off is given here; in the data, active means percent of DMSO control GFP below about 86%; inactive means the rest, inconclusive results apart.

Sequence of Beta-adrenergic receptor kinase 1 (Homo sapiens) (P25098 whole entry, looked up): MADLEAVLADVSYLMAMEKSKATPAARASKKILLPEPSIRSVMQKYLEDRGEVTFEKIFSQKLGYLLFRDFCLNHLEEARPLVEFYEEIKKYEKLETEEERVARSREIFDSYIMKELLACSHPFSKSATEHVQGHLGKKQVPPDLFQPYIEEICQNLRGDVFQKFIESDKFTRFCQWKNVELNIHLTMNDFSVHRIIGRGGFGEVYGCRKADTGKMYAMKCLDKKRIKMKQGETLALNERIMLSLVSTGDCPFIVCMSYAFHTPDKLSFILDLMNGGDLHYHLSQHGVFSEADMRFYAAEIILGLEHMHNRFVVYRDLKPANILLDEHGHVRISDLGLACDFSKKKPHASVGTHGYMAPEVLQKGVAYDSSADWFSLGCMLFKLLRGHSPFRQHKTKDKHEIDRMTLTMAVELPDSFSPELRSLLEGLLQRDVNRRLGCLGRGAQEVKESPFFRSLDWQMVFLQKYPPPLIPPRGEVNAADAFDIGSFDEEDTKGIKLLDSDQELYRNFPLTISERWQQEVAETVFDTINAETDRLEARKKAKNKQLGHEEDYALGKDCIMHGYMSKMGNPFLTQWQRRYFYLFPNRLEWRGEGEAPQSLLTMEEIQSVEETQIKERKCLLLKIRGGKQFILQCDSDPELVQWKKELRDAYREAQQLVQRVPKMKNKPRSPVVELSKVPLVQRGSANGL
Sequence of AP-2 complex subunit beta (Homo sapiens) (P63010 whole entry, looked up, the tested form may be a part, one chain of several): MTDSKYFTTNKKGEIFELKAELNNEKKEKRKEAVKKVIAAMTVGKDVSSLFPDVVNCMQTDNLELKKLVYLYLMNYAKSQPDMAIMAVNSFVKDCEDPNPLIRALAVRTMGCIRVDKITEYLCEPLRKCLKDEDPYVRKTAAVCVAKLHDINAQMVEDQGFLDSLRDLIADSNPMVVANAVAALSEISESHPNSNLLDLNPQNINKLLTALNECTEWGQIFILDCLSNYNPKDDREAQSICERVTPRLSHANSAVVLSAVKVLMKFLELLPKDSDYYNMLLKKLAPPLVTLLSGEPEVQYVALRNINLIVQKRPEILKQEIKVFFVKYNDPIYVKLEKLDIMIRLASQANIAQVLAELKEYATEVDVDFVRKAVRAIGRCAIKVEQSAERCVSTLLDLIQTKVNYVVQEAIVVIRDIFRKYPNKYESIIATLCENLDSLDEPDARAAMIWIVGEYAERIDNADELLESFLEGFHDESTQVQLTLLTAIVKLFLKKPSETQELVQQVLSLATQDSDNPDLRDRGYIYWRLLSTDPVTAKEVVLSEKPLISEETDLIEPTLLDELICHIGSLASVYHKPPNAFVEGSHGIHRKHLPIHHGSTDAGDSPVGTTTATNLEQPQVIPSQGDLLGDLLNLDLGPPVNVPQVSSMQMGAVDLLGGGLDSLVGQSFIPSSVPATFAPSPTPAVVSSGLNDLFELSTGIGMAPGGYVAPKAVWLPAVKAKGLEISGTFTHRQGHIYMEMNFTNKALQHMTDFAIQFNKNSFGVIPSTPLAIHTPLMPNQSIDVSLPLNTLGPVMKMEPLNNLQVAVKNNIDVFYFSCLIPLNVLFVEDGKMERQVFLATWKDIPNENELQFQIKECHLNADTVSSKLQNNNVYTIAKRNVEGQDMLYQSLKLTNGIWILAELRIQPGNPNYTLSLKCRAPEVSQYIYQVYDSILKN
Sequence of ATP-binding cassette sub-family B member 6 (Homo sapiens) (Q9NP58 whole entry, looked up): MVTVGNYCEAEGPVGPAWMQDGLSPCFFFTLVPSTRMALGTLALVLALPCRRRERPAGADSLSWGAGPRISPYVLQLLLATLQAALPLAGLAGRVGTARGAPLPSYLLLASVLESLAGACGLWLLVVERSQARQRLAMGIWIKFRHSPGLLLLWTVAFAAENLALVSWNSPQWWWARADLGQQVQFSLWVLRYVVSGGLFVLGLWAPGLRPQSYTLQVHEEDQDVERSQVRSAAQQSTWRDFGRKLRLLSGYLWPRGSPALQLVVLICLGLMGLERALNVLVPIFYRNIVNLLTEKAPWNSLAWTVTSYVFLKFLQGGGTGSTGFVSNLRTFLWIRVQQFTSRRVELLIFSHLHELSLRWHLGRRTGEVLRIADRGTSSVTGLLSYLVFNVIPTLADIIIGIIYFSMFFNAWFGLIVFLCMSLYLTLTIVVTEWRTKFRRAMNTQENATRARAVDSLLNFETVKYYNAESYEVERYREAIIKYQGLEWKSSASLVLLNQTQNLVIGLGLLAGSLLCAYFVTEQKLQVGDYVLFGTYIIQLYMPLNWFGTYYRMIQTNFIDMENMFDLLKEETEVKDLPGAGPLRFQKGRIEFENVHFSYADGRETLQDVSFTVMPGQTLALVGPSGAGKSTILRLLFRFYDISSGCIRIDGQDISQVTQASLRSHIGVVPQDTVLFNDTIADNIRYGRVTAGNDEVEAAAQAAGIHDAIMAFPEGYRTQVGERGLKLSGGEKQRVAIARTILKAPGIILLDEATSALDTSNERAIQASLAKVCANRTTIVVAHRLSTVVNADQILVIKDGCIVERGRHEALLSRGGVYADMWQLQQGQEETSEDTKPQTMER
Sequence of Beta-2 adrenergic receptor (Homo sapiens) (P07550 whole entry, looked up): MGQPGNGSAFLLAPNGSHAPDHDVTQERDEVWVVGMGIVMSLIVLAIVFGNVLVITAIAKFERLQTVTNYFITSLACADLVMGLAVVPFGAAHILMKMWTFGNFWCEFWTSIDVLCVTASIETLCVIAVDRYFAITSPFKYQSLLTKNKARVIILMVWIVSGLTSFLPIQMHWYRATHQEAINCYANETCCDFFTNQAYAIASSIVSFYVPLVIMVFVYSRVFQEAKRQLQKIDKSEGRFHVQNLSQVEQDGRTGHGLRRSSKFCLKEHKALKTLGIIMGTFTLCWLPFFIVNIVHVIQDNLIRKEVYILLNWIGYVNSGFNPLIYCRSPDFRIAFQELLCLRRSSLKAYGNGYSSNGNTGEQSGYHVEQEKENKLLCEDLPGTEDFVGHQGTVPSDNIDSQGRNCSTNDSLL
Sequence of Integrin beta-1 (Homo sapiens) + Integrin alpha-4 (Homo sapiens) (P05556 whole entry, looked up): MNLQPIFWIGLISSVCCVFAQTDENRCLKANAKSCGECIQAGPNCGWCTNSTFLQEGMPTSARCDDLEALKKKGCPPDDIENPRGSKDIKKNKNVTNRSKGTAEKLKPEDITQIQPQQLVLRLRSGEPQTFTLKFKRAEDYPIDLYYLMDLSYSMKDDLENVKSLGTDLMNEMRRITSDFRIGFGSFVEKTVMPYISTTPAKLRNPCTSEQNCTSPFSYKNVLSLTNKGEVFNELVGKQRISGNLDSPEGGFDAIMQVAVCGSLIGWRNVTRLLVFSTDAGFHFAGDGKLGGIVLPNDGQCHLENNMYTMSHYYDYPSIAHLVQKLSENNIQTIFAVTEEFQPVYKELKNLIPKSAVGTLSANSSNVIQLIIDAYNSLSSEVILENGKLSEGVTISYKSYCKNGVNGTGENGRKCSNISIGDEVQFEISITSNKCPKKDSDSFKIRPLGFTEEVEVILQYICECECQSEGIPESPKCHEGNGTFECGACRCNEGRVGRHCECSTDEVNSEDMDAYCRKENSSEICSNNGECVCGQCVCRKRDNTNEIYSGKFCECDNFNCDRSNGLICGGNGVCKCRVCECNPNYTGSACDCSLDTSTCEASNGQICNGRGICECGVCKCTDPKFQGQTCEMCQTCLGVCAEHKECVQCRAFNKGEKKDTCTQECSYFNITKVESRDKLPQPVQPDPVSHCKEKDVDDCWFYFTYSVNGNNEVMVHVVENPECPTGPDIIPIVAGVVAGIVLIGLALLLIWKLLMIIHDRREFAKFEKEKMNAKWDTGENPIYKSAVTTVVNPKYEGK
Sequence of Integrin beta-1 (Homo sapiens) + Integrin alpha-4 (Homo sapiens) (P13612 whole entry, looked up): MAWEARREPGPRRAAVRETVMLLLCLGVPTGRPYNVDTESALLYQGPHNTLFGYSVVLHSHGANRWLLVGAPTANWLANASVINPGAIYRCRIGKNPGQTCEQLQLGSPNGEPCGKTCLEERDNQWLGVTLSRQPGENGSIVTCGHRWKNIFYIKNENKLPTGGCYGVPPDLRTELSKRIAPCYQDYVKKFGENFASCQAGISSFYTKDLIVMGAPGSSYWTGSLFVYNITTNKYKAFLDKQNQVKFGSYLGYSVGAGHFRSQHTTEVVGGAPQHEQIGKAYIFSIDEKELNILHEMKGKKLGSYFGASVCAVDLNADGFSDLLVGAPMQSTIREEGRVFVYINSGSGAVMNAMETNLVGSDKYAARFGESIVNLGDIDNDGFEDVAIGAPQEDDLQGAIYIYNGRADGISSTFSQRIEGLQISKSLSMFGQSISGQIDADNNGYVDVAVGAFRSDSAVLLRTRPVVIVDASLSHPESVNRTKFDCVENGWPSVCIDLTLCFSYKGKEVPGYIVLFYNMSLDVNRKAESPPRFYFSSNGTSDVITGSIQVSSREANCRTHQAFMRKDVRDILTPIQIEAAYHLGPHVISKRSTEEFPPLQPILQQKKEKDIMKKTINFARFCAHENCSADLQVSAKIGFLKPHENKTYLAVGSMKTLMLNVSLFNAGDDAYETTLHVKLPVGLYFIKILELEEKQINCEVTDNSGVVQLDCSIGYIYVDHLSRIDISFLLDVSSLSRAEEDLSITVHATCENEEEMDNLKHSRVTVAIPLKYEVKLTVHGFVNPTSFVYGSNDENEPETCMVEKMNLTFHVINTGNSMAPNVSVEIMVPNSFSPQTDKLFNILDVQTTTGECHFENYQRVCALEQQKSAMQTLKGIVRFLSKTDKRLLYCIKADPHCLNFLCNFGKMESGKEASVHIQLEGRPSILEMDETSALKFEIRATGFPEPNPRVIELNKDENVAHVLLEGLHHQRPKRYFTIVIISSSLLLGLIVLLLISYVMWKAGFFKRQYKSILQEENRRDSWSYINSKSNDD

Turning to `c1ccc2c(c1)CCCC2C1=NCCN1` (stereo not drawn), in assay [1], the percent of DMSO control GFP was 98.2% (inactive). In assay [2], the percent response of DMSO control was 102% (inactive). Moreover, in [3], the GFP response vs DMSO was 108% (inactive). Further, the GFP response, % of DMSO in assay [4] was 110% (inactive). Moreover, the double positive events in assay [5] is 69.5%. In [5], the vesicle binding response was 263% (inactive). In addition, the inhibition is -15.6% (inactive) in assay [6], -7.04% (inactive) in [10] and 19% (inactive) in assay [14]. Besides, in [7], the superoxide response (% of plate) was 82.6% (inactive). Besides, the aptamer binding inhibition in assay [8] was -1% (inactive). Also, the results for the response in assay [9] and in [11] were -24.5% (inactive) and 1.56% (inactive), respectively. In addition, the binding (% of control) in [12] was 101% (inactive). Also, the efflux inhibition (fraction of control) in assay [13] was -0.04 (inactive). The differentiation response in assay [15] is 8.8% (inactive).
Turning to `O=P(O)(O)CP(=O)(O)O`, the percent of DMSO control GFP in assay [1] was 91.9% (inactive). The percent response of DMSO control in assay [2] is 90.5% (inactive). The GFP response vs DMSO in [3] is 123% (inactive). In assay [4], the GFP response, % of DMSO is 122% (inactive). For the same compound, the double positive events in assay [5] is 61.8%. For the same compound, the vesicle binding response in [5] was 178% (inactive). In addition, the values for the inhibition in assay [6], in assay [10] and in assay [14] were 22.7% (inactive), -22.1% (inactive) and -3% (inactive), respectively. Besides, the superoxide response (% of plate) in [7] was 93% (inactive). For the same compound, in [8], the aptamer binding inhibition is 0% (inactive). For the same compound, the response is -17.7% (inactive) in assay [9] and -0.51% (inactive) in assay [11]. The binding (% of control) in assay [12] is 101% (inactive). Further, in [13], the efflux inhibition (fraction of control) was 0 (inactive). Also, in [15], the differentiation response was 28.5% (inactive).
Regarding `CNCCCN1c2ccccc2CCc2ccccc21`, the percent of DMSO control GFP in assay [1] is 93.3% (inactive). For the same compound, the GFP response vs DMSO in [16] is 111% (inactive); in [3], 78.7% (inactive). In assay [2], the percent response of DMSO control was 92.6% (inactive). The double positive events in assay [5] turned out to be 71.5%. For the same compound, the vesicle binding response in assay [5] was 231% (inactive). Moreover, the inhibition in assay [6] was 16.2% (inactive); in assay [10] it was -10.5% (inactive); in assay [14], 9% (inactive). The superoxide response (% of plate) in [7] is 81.9% (inactive). In [8], the aptamer binding inhibition was -1% (inactive). Further, in assay [11], the response is 0.46% (inactive). In [12], the binding (% of control) was 109% (inactive). Further, in [13], the efflux inhibition (fraction of control) was -0.38 (inactive). Further, in assay [15], the differentiation response is 9.83% (inactive).
On to `CC(=O)N1N=C(c2cccs2)CC1c1ccc(C)o1` (stereo not drawn), for which the percent of DMSO control GFP in assay [1] is 92.8% (inactive). The GFP response vs DMSO is 131% (inactive) in assay [16] and 78.7% (inactive) in [3]. Further, the percent response of DMSO control in [2] is 91.3% (inactive). Further, the double positive events in assay [5] came out at 55.8%. For the same compound, the vesicle binding response in [5] is 145% (inactive). For the same compound, the inhibition in assay [6] is 11.3% (inactive); in assay [10] it was -6.28% (inactive); in [14], 9% (inactive). In [7], the superoxide response (% of plate) was 117% (inactive). Moreover, the aptamer binding inhibition in assay [8] was 0% (inactive). Also, the figures for the response in assay [9] and in assay [11] were -10.5% (inactive) and -0.52% (inactive), respectively. The binding (% of control) in assay [12] was 96.7% (inactive). Further, the efflux inhibition (fraction of control) in assay [13] was 0.45 (active). Further, the differentiation response in assay [15] is -4.91% (inactive).
`CCCCC[C@H](O)/C=C/[C@@H]1[C@@H](C/C=C\CCCC(=O)OC)[C@@H](O)C[C@H]1O`: the percent of DMSO control GFP in assay [1] was 97.4% (inactive). Further, the GFP response vs DMSO in assay [16] is 127% (inactive). In addition, the percent response of DMSO control in assay [2] is 99.2% (inactive). Moreover, the double positive events in [5] was 59.2%. Further, the vesicle binding response in assay [5] is 157% (inactive). Also, the inhibition was -30.4% (inactive) in assay [6], -11.2% (inactive) in assay [10] and 13% (inactive) in [14]. For the same compound, the superoxide response (% of plate) in assay [7] is 171% (inactive). In addition, the aptamer binding inhibition in assay [8] is 12% (inactive). The figures for the response in [9] and in [11] were 4.64% (inactive) and -0.57% (inactive), respectively. For the same compound, the binding (% of control) in [12] is 116% (inactive). In addition, in assay [13], the efflux inhibition (fraction of control) is 0.05 (inactive). In addition, in [15], the differentiation response is 2.46% (inactive).
